Among the data in ChEMBL document CHEMBL1157539, “Thousands of chemical starting points for antimalarial lead identification” (Nature, 2010) are Inhibition values, retold here.

What all share (assay type): functional
Assay [1] relates to Plasmodium falciparum. The assay is described as follows: GSK_TCMDC: Inhibition of Plasmodium falciparum 3D7 in whole red blood cells, using parasite LDH activity as an index of growth. Test compounds present at 2uM.
The subject of assay [2] is Plasmodium falciparum. The assay is described as follows: GSK_TCMDC: Inhibition of Plasmodium falciparum Dd2 in whole red blood cells, using parasite LDH activity as an index of growth. Test compounds present at 2uM.
The test system of assay [3] is HepG2. The assay can be described thus: GSK_TCMDC: Percent inhibition of human HepG2 cell line. Test compounds present at 10uM.

As to `Cc1ccc(CNc2cc(C(F)(F)F)nc(-c3ccc(S(C)(=O)=O)cc3)n2)cc1`, the Inhibition in assay [1] came out at 89%; in assay [2] it was 72%; in assay [3], 2%.
Taken in the same sequence, the figures for `Cc1[nH]c(C)c(-c2ccc(-c3ccc(Cl)cc3)nc2)c(=O)c1Cl` were 95%, 96% and 8%.
Turning to `Nc1oc2c(CN3CCCCCC3)c(O)ccc2c(=O)c1-c1nc2ccccc2s1`, the Inhibition in assay [1] is given as 100%; in assay [2] it was 99%; in assay [3], 12%.
With `O=C(Nc1ccc(Cn2nc(Cl)c(N3CCNCC3)cc2=O)cc1)Nc1ccc(-c2ccccc2)cc1.O=C(O)C(F)(F)F`, the values for the Inhibition in assay [1], in assay [2] and in assay [3] were 97%, 49% and 99%, respectively.
With `CC(=O)Oc1ccc(C(=O)Oc2ccccc2C#CC#N)cc1OC(C)=O`, the Inhibition in assay [1] came to 93%; in assay [2] it was 61%; in assay [3] it was 23%.
On to `CCCCCCN1CCN(Cc2cccc(NC(=O)c3cc4ccccc4o3)c2)CC1.O=C(O)C(F)(F)F`, for which the Inhibition came to 93% in assay [1], 83% in assay [2] and 20% in assay [3].
In the case of `COCc1ccccc1C(=O)NCCOc1cc(C)cc(C)c1`, the Inhibition is on record as 96% in assay [1], 95% in assay [2] and 26% in assay [3].
As for `Cc1cccc(C(=O)N2CCN(Cc3cccc(NC(=O)c4ccco4)c3)CC2)c1.O=C(O)C(F)(F)F`, the Inhibition is on record as 94% in assay [1], 79% in assay [2] and 7% in assay [3].
For `Cc1cccc(Nc2nccc(NCC(O)c3ccc(C(F)(F)F)cc3)n2)c1` (stereo not given) the same measures were 100%, 54% and 11%.
For the compound `NC1CCN(c2nc(NCCCc3ccc(O)cc3)nc(NCc3ccccc3-c3ccc(C(F)(F)F)cc3)n2)CC1.O=C(O)C(F)(F)F`, the Inhibition in assay [1] amounted to 100%; in assay [2], 88%; in assay [3] it was 15%.
With `O=c1[nH]nc(-c2ccc(N3CCCC3)c([N+](=O)[O-])c2)c2ccccc12`, the Inhibition in assay [1] turned out to be 100%; in assay [2] it was 39%; in assay [3], 2%.
Turning to `Cc1cccc(CNc2nc(C)cc(N[C@@H](Cc3ccccc3)C(=O)NCCOc3ccccc3)n2)c1.O=C(O)C(F)(F)F`, the Inhibition in assay [1] is given as 93%; in assay [2], 54%; in assay [3], 28%.
Regarding `CCOC(=O)CCCc1cc(NC2CCN(C)CC2)nc(Nc2ccc(OC)cc2)n1`, the Inhibition stood at 99% in assay [1], 17% in assay [2] and 41% in assay [3].
With `CN(C)Cc1ccc2cc(NC(=O)c3ccc(-c4ccc(Cl)cc4)cc3)ccc2c1`, the Inhibition in assay [1] was 92%; in assay [2], 22%; in assay [3], 21%.
Regarding `N#Cc1cc([N+](=O)[O-])ccc1-n1nc(-c2cccc(Cl)c2)n(Cc2ccco2)c1=S`, the Inhibition was 100% in assay [1], 100% in assay [2] and 12% in assay [3].
`O=C(Nc1ccc(-c2nc3ccccc3[nH]2)cc1)c1ccc([N+](=O)[O-])s1`: the Inhibition came out at 100% in assay [1], 77% in assay [2] and 83% in assay [3].
Turning to `O=C1O[C@H](c2ccccc2)[C@H](c2ccccc2)N(C(=O)OCc2ccccc2)[C@H]1Cc1ccccc1C1CCCC1`, the Inhibition turned out to be 97% in assay [1], 0% in assay [2] and 56% in assay [3].
As for `Cc1cc2nc(-c3ccc(/C=C/C(=O)NCc4ccc(Cl)c(Cl)c4)cc3)[nH]c2cc1C`, the Inhibition in assay [1] is listed as 98%; in assay [2], 83%; in assay [3] it was 32%.
For the compound `COc1ccc2c(c1)c(C1CCN(CCCCNC(=O)c3ccc(-c4ccc(C(F)(F)F)cc4)cc3)CC1)cn2C(C)C`, the Inhibition in assay [1] was 99%; in assay [2], 21%; in assay [3], 26%.
For `O=C(O)C(F)(F)F.Oc1ccc(CCCNc2nc(NCc3cccc4ccccc34)nc(N3CCCNCC3)n2)cc1`, the Inhibition worked out at 96% in assay [1], 62% in assay [2] and 98% in assay [3].
In the case of `Cn1cncc1-c1ccc2ncnc(Nc3ccc(OCc4ccccc4)cc3)c2c1`, the Inhibition in assay [1] is recorded as 100%; in assay [2] it was 99%; in assay [3], 4%.
As for `COc1ccccc1CNC(=O)c1nn(-c2ccc(Cl)cc2)c(=O)c2ccccc12`, the results for the Inhibition in assay [1], in assay [2] and in assay [3] were 100%, 80% and 0%, respectively.
As for `COc1cc(NC(=O)c2sc(-c3ccc(Cl)cc3)cc2NC(=O)c2cccc(N(C)C)c2)ccc1OCCN1CCCC1`, the values for the Inhibition in assay [1], in assay [2] and in assay [3] were 99%, 67% and 49%, respectively.
For `Cc1cccc2nc(-c3ccc(-c4ccc(NC(=O)NCc5cccc(F)c5)cc4)s3)[nH]c12`, the Inhibition worked out at 100% in assay [1], 43% in assay [2] and 70% in assay [3].
Take `CCCOc1ccc(CCNCCCCNCCc2ccc(OCCC)c3ccccc23)c2ccccc12.CS(=O)(=O)O`: the results for the Inhibition in assay [1], in assay [2] and in assay [3] were 93%, 52% and 100%, respectively.
Take `COc1ccc(-c2ccc(CNC(=O)c3cccc(C#N)c3)c(F)c2)cc1CN1CCCN(C)CC1.O=C(O)C(F)(F)F`: the Inhibition in assay [1] came out at 99%; in assay [2] it was 30%; in assay [3] it was 8%.
With `O=C(OCc1ccccc1)N1CCc2c([nH]c3ccccc23)C1CCC(F)(F)F` (stereo not given), the Inhibition in assay [1] was determined as 94%; in assay [2] it was 81%; in assay [3], 0%.
In the case of `Cc1cccc(OCC2CCN(c3ncc(C(=O)NC4CC4)cc3Cl)CC2)c1`, the Inhibition came to 90% in assay [1], 78% in assay [2] and 0% in assay [3].
Taken in the same sequence, the figures for `O=C1COc2ccc(CNC3CCC(O)(CCc4ccnc5cc6c(cc45)OCCO6)CC3)nc2N1` (stereo not given) were 92%, 0% and 0%.
With `O=C(Nc1cccc(C(F)(F)F)c1)Nc1cc(F)c(F)cc1Cl`, the Inhibition is given as 83% in assay [1], 98% in assay [2] and 0% in assay [3].

The Inhibition is the change of the read-out against control, counted positive when it falls. High values mean strong suppression, low ones little suppression.
